The source of these data is PubChem BioAssay (Tox21).

The structures appear in SMILES notation. Unmarked numbers belong to inactive results. Results filed as inconclusive are left out. Active and inactive are the calls of the source. Unless noted, the call rests on the fitted dose curve; in most records, active means well fitted curve in the direction sought with a large enough effect in the repeat runs; inconclusive means weak or mixed curves; inactive means no such curve, though single readings can be large; an effect the other way counts as inactive or inconclusive.

Assay [1] addresses Luciferin 4-monooxygenase (Photinus pyralis) (UniProt P08659). As to the kind of experiment: qHTS assay to identify small molecule inhibitors of firefly luciferase (AID 1224835). Further: nearly all actives have a fitted effect of over 25% in size. Further: potency means the concentration at half of the fitted maximal effect. The procedure, abridged: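 Inhibition of purified Photinus luciferase is measured by luminescence. Substrate levels (D-luciferin, ATP) sit at their KM values. Each compound is tested in a concentration series.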

Assay [2] in a line: qHTS assay to identify small molecule agonists of the constitutive androstane receptor (CAR) signaling pathway - cell viability counter screen (AID 1224836). Further: nearly all actives have a fitted effect of over 45% in size. The procedure, abridged: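 Using CellTiter-Fluor, viability of HepG2 cells harbouring hCAR and CYP2B6-2.2kb was measured following 23 h incubation with a 15-concentration compound series plus PK11195 (0.75 uM final).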
A short description of assay [3]: qHTS assay to identify small molecule antagonists of the constitutive androstane receptor (CAR) signaling pathway - cell viability counter screen (AID 1224837). Further: nearly all actives have a fitted effect of over 45% in size. The essentials:
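Read-out: CellTiter-Fluor fluorescence after 23 hr at 37 C/5% CO2. Cells: HepG2 double-stable for hCAR and CYP2B6-2.2kb. Compounds tested at 15 concentrations in the presence of CITCO, final concentration 50 nM.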
(In general: In qHTS, concentration-response curves come from the screen itself.)

Assay [4] has as its target Nuclear receptor subfamily 1 group I member 3 (Homo sapiens) (UniProt Q14994). Description: qHTS assay to identify small molecule antagonists of the constitutive androstane receptor (CAR) signaling pathway (AID 1224838).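 Further: HepG2 cells stably expressing hCAR with CYP2B6 luciferase reporter stimulated by CITCO; nearly all actives have a fitted effect of over 40% in size.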 The procedure, abridged: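 Read-out: ONE-Glo luciferase luminescence after 30 min at room temperature. HepG2-CYP2B6-hCAR double-stable cells, compounds in 15-point titration plus 50 nM CITCO final, 24 h at 37 C/5% CO2.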

For assay [5] the target is unchanged. Description: qHTS assay to identify small molecule agonists of the constitutive androstane receptor (CAR) signaling pathway (AID 1224839). Further: nearly all actives have a fitted effect of over 15% in size. Further: potency means the concentration at half of the fitted maximal effect.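 On activation: HepG2 cells stably carrying human CAR and a CYP2B6 luciferase reporter.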 The essentials: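 Double-stable HepG2 cells (hCAR, CYP2B6-2.2kb) seeded 4 h before compound addition. Exposure 24 h with 0.75 uM PK11195 final. Luciferase detected by ONE-Glo.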
Assay [6] can be described thus: qHTS assay to identify small molecule antagonists of the estrogen related receptor signaling pathway with the pleiotropic PPARgamma coactivator (PGC) from Tox21 10K library - cell viability counter screen (AID 1224840; active means well fitted cell-killing curve with a large enough effect in the repeat runs, not every such curve was filed as active; further: nearly all actives have a fitted effect of over 40% in size). The essentials:
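Fluorescence read-out of CellTiter-Fluor viability reagent, added after cells had been exposed to compound in DMSO for 17.5 h at 37 C; 30 min development at 37 C/5% CO2. Cells: PGC/ERR line, 2,000/well.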

The nature of assay [7]: qHTS assay to identify small molecule antagonists of the estrogen related receptor signaling pathway with the pleiotropic PPARgamma coactivator (PGC) from Tox21 10K library (AID 1224841; call rule not given here; further: actives are mostly falling curves and most rising ones were filed inactive; nearly all actives have a fitted effect of over 50% in size). The essentials: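 Luminescence read-out (One-Glo luciferase reagent, 30 min at room temperature) from PGC/ERR cells exposed to DMSO-dissolved test compounds for 18 h at 37 C; cells, 2,000 per well, had been preincubated 6 h before compound transfer.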

Assay [8] can be described thus: qHTS assay to identify small molecule agonists of the estrogen related receptor signaling pathway with the pleiotropic PPARgamma coactivator (PGC) from Tox21 10K library (AID 1224842). Further: nearly all actives have a fitted effect of over 15% in size. The essentials: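 Luminescence from One-Glo (30 min, room temperature) measured after PGC/ERR cells had 18 h at 37 C with pinned compound (23 nL in DMSO). Cells had been seeded at 2,000 per well and pre-incubated 6 h.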

Assay [9] in a line: qHTS assay to identify small molecule agonists of H2AX (AID 1224845; active means well fitted activation curve with a large enough effect in the signal ratio in the repeat runs, not every such curve was filed as active; the % refers to the signal ratio). The procedure, abridged: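 Phospho-H2AX Ser139 measured by HTRF (ex 320 nm; em 665 and 620 nm) after 24 hr antibody incubation. Compounds, 15 concentrations, 0.76% DMSO, were applied to CHO-K1 cells for 3hr at 37C before lysis.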
A short description of assay [10]: qHTS assay to identify small molecule agonists of H2AX - cell viability counter screen (AID 1224847; calls by dose curve; further: top concentration of the series differs between compounds; nearly all actives have a fitted effect of over 30% in size). The essentials:
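Quantitative HTS viability measurement: CHO-K1 wild-type cells in serum (10% FBS) medium, short 3 hr drug exposure at 37C with 0.76% DMSO, CellTiter-Glo luminescent detection.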

A short description of assay [11]: qHTS assay to identify small molecule antagonists of the estrogen related receptor (ERR) signaling pathway from Tox21 library (AID 1224848). Further: nearly all actives have a fitted effect of over 50% in size. The essentials:
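ERR cell line, 2,000 cells/well. 6 h settle, then compound (DMSO) added; 18 h at 37 C; ONE-Glo luminescence after 30 min RT.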

Assay [12] can be described thus: qHTS assay to identify small molecule agonists of the estrogen related receptor (ERR) signaling pathway from Tox21 library (AID 1224849; calls by dose curve; further: nearly all actives have a fitted effect of over 15% in size). Particulars: ERR reporter cell line, ONE-Glo luciferase, 18 h; at 92.4 µM (top of the series) unless noted. The essentials: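 Luminescence readout (ONE-Glo, 30 min RT) after 18 h compound exposure at 37 C of NTP-supplied ERR reporter cells; cells were plated 6 h before compound addition by pin tool.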

The nature of assay [13]: qHTS RealTime-Glo MT Cell Viability Assay in HepG2 cells - 24 hour (AID 1224867). Further: nearly all actives have a fitted effect of over 50% in size. The essentials:
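Real-time, nonlytic viability: 600 HepG2 cells/well mixed with NanoLuc enzyme plus prosubstrate; 5 h settle, compound (DMSO) added by pintool; luminescence monitored over 40 h at 37 C.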

A short description of assay [14]: qHTS RealTime-Glo MT Cell Viability Assay in HEK293 cells - 32 hour (AID 1224868). Further: top concentration of the series differs between compounds; nearly all actives have a fitted effect of over 50% in size. The procedure, abridged: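 Cells + reagent dispensed (600 cells/well, HEK293) → 5 h at 37 C/5% CO2 → 23 nL compound in DMSO pinned → 40 h at 37 C → luminescence read at 0, 8, 16, 24, 32, 40 h.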
A short description of assay [15]: A CellTox Green Cytotoxicity Assay to monitor cytotoxicity in HEK293 cells - 0 hour (AID 1224869). Further: nearly all actives have a fitted effect of over 50% in size. The essentials: (§1)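 Read-out: fluorescence of a cell-impermeant cyanine dye staining DNA of dead cells, proportional to cytotoxicity. HEK293, 600 cells/well with reagent, compound (23 nL DMSO) added after 5 h; reads at 0, 8, 16, 24, 32, 40 h.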
A short description of assay [16]: qHTS RealTime-Glo MT Cell Viability Assay in HepG2 cells - 40 hour (AID 1224870). Further: nearly all actives have a fitted effect of over 50% in size. The procedure, abridged: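 Real-time viability: cells seeded at 600 per well together with NanoLuc and cell-permeant prosubstrate, compounds added after 5 h incubation. Luminescence tracked at 0, 8, 16, 24, 32 and 40 h of exposure.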
Assay [17] is described as follows: A CellTox Green Cytotoxicity Assay to monitor cytotoxicity in HEK293 cells - 40 hour (AID 1224871). Further: nearly all actives have a fitted effect of over 45% in size. The essentials: as §1
The target in assay [18] is Thyrotropin receptor (Homo sapiens) (UniProt P16473). As to the kind of experiment: qHTS assay to identify small molecule agonists of the thyroid stimulating hormone receptor (TSHR) signaling pathway (AID 1224843; calls by dose curve; further: nearly all actives have a fitted effect of over 45% in size). The essentials:
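A cell-based cAMP HTRF format was run in TSHR-transfected HEK293 cells, 800 per well. Treatment: 30 min, room temperature. Detection: 1 h with labelled cAMP and anti-cAMP cryptate. Concentration-response over 15 points, three replicates.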

Assay [19] can be described thus: qHTS assay to identify small molecule agonists of the hypoxia (HIF-1) signaling pathway (AID 1224846; active means well fitted activation curve with a large enough effect in the signal ratio in the repeat runs, not every such curve was filed as active; the % refers to the signal ratio). The procedure, abridged:
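Beta-lactamase FRET read-out (CCF4-AM substrate) from ME-180 cells carrying an HRE-driven bla reporter, after 17 hrs compound exposure at 37C/5% CO2. Cells were seeded at 2,000 per well in 0.5% dialyzed FBS medium and preincubated 5 hrs.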

Assay [20] can be described thus: qHTS assay to identify small molecule agonists of the hypoxia (HIF-1) signaling pathway - cell viability counter screen (AID 1224844; calls by dose curve; further: nearly all actives have a fitted effect of over 50% in size). The procedure, abridged:
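CellTiter-Glo luminescence read-out, 30 min RT, taken in the same wells as the beta-lactamase HRE reporter assay; HRE-bla ME-180 cells, 0.5% dialyzed FBS, 17 hr compound treatment at 37C, 5% CO2.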
On the % scale 0 is the no-effect control and ±100 the full control effect.

Chain of Thyrotropin receptor (Homo sapiens) (P16473 whole entry, looked up): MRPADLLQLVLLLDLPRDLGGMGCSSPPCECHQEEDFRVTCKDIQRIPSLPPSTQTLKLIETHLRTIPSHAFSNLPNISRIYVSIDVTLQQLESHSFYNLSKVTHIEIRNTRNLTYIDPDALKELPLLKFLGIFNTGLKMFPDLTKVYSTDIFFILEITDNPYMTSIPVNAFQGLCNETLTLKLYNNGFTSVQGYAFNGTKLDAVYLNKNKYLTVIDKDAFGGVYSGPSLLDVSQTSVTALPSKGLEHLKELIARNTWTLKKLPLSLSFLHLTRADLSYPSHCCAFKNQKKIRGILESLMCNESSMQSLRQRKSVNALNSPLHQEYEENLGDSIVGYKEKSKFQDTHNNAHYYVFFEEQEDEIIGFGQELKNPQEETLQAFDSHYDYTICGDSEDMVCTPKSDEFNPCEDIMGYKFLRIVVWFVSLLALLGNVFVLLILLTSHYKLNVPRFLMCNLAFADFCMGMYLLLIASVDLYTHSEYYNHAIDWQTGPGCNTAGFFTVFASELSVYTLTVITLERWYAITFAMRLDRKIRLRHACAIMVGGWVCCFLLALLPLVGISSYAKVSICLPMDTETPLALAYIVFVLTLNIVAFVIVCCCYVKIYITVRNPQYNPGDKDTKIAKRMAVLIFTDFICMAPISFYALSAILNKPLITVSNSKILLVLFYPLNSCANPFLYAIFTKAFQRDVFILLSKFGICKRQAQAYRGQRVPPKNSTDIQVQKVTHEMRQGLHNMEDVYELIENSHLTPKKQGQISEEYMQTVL
Chain of Luciferin 4-monooxygenase (Photinus pyralis) (P08659 whole entry, looked up): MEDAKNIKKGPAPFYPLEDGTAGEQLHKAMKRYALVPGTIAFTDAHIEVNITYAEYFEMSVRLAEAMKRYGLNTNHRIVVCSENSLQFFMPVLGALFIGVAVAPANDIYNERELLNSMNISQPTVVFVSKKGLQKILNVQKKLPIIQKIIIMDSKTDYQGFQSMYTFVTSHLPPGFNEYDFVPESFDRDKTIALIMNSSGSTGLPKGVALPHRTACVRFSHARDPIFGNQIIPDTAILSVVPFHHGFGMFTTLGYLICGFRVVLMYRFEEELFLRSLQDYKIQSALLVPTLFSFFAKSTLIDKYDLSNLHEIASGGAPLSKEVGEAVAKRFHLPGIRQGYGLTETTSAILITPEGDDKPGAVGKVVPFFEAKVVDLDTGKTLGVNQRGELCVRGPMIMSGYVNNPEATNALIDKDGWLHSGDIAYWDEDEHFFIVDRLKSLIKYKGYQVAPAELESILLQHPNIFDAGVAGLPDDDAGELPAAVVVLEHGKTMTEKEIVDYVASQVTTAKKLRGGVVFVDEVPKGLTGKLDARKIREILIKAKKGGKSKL
Chain of Nuclear receptor subfamily 1 group I member 3 (Homo sapiens) (Q14994 whole entry, looked up): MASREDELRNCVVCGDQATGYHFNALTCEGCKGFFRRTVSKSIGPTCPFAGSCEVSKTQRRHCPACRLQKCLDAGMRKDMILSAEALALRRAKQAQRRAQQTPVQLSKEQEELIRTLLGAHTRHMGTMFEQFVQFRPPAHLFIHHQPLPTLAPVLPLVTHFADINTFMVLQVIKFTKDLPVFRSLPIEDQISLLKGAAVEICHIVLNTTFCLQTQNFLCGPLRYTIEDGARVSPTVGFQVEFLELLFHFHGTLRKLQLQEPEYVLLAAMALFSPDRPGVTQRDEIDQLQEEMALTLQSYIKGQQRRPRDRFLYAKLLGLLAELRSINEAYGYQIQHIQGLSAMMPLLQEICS

Consider `CC1(C)S[C@@H]2[C@H](NC(=O)C(C(=O)O)c3ccccc3)C(=O)N2[C@H]1C(=O)O` (stereo partly drawn), for which the Potency result in [1], in assay [2], in assay [3], in [4], in assay [5] and in assay [6] was “inactive” in each case. Besides, the Potency entry in assay [7], in assay [8], in assay [9], in [10], in assay [11] and in assay [13] was “inactive” throughout. Moreover, the Potency result in [14], in [15], in [16] and in [17] was “inactive” throughout. Further, in assay [12], the activity change, positive = activation was 8.06% [at 42.5 µM].

On to `Cc1c(N)cccc1N`, for which the Potency result in assay [1], in assay [2], in assay [3], in assay [4], in [5] and in [6] was “inactive” each time. Also, the Potency result in [18], in assay [9], in assay [10], in assay [13], in assay [15] and in assay [16] was “inactive” in each case. Besides, the Potency result in [17] was “inactive”. Also, in assay [19], the compound was called inactive.

With `O=C(O[C@@H](C(=O)O)[C@@H](OC(=O)c1ccccc1)C(=O)O)c1ccccc1`, the Potency entry in assay [1], in assay [2], in [3], in assay [4], in assay [5] and in [6] was “inactive” each time. In addition, the Potency entry in [8], in assay [20], in assay [11], in assay [13], in assay [15] and in assay [16] was “inactive” each time. Also, the Potency result in assay [17] is “inactive”. In [19], the outcome was inactive. In addition, the activity change, positive = activation in assay [12] is -13.3%.

Consider `O=c1oc2c(O)c(O)cc3c(=O)oc4c(O)c(O)cc1c4c23`, for which, in assay [1], the Potency is 12 µM (active). Moreover, the viability change, negative = cytotoxic is -3.24% [at 19 µM] in assay [2] and -7.93% [at 19 µM] in [6]. Moreover, the activity change, negative = cytotoxicity in assay [3] is 9.67% [at 19 µM]; in [20] it was 0.799% [at 15.8 µM]; in [10], 0.906% [at 31.6 µM]; in assay [13], -9.61% [at 15.8 µM]. The activity, negative = inhibition in [4] is 7.54% [at 19 µM]; in [11] it was 4.6% [at 19 µM]. Besides, the values for the activation in assay [5] and in [19] were -0.67% [at 19 µM] and -0.716% [at 15.8 µM], respectively. Further, in [12], the activity change, positive = activation is 2.5% [at 19 µM]. For the same compound, the activity change, negative = cytotoxic in [14] was -21.3% [at 15.8 µM]; in assay [16], -12.4% [at 15.8 µM]. Further, the cytotoxicity in assay [15] is 10.4% [at 15.8 µM]. The cytotoxicity increase in assay [17] was 16.8% [at 15.8 µM].

`Nc1ccc2ccccc2c1S(=O)(=O)O`: the Potency in [1] was 32.4 µM (active); in assay [5] it was 22.1 µM (active). In addition, the Potency result in assay [2], in [3], in assay [4], in [6], in [18] and in [9] was “inactive” each time. Further, the Potency result in [10], in assay [13], in assay [14], in assay [15], in assay [16] and in assay [17] was “inactive” throughout. The compound was called inactive in [19].

With `CN1[C@@H]2CC[C@H]1CC(OC(=O)c1c[nH]c3ccccc13)C2` (stereo partly drawn), the Potency result in [1], in [2], in assay [3], in [4], in assay [5] and in [6] was “inactive” in each case. Also, the Potency result in assay [18], in assay [20], in [9], in [10], in assay [13] and in assay [14] was “inactive” each time. Also, the Potency result in assay [15], in assay [16] and in assay [17] was “inactive” in each case.

Regarding `CN1CCN(N)CC1`, the Potency entry in assay [1], in assay [2], in assay [3], in [4], in [5] and in [6] was “inactive” in each case. The Potency result in assay [18], in [20], in assay [9], in [13], in assay [16] and in assay [17] was “inactive” throughout.

`O=C(O)c1cccc(Cl)c1Cl`: the Potency result in [1], in assay [2], in assay [3], in [4], in assay [5] and in assay [6] was “inactive” throughout. Further, the Potency result in assay [18], in [20], in [10], in assay [13], in assay [14] and in [15] was “inactive” throughout. Also, in assay [17], the Potency entry is “inactive”. Moreover, the outcome in assay [19] was inactive.
